Reference: PubChem BioAssay (Tox21)
Records with an inconclusive call do not appear. Active and inactive are the calls of the source. Unless noted, the call rests on the fitted dose curve; in most records, active means well fitted curve in the direction sought with a large enough effect in the repeat runs; inconclusive means weak or mixed curves; inactive means no such curve, though single readings can be large; an effect the other way counts as inactive or inconclusive.

Assays:
[1] = qHTS assay to identify small molecule agonists of the vitamin D receptor (VDR) signaling pathway - cell viability counter screen (AID 743224); further: series mostly up to about 63 µM; on the % scale 0 is the no-effect control and ±100 the full control effect; nearly all actives have a fitted effect of over 50% in size
Method in brief: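 Viability is measured in the same wells as the VDR-bla reporter assay: after 16 h compound treatment and 2 h substrate loading, CellTiter-Glo is added and luminescence read 30 min later.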

[2] = qHTS assay to identify small molecule agonists of the NFkB signaling pathway (AID 1159509; active means well fitted curve in the direction sought with a large enough effect in the signal ratio in the repeat runs, not every such curve was filed as active; the % refers to the signal ratio; further: series mostly up to about 61 µM; on the % scale 0 is the no-effect control and ±100 the full control effect)
Method in brief: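 After overnight attachment, reporter cells received test compounds, DMSO or positive controls and were incubated 5 hr at 37 C. FRET substrate was then added for 1.5 hr at room temperature before dual-emission fluorescence reading.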

[3] = qHTS assay to identify small molecule agonists of the NFkB signaling pathway - cell viability counter screen (AID 1159515; calls by dose curve; further: series mostly up to about 61 µM; on the % scale 0 is the no-effect control and ±100 the full control effect; nearly all actives have a fitted effect of over 55% in size)
Method in brief: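 Multiplexed viability readout: after the 5 hr compound exposure and 1.5 hr FRET substrate step, CellTiter-Glo reagent went into the same NFkB-bla ME-180 wells; ATP luminescence was measured after 30 min at room temperature.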

[4] = qHTS assay to identify small molecule agonists of the endoplasmic reticulum stress response signaling pathway (AID 1159516; active means well fitted activation curve with a large enough effect in the signal ratio in the repeat runs, not every such curve was filed as active; the % refers to the signal ratio; further: on the % scale 0 is the no-effect control and ±100 the full control effect)
Method in brief: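 Tox21 10K library screened in quantitative HTS format on ESRE-bla HeLa cells, a beta-lactamase reporter under ER stress response element control; 5 hr treatment, FRET read.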

[5] = qHTS assay to identify small molecule agonists of the endoplasmic reticulum stress response signaling pathway - cell viability counter screen (AID 1159517; calls by dose curve; further: series mostly up to about 61 µM; on the % scale 0 is the no-effect control and ±100 the full control effect; nearly all actives have a fitted effect of over 50% in size)
Method in brief: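 Cells, HeLa ESRE-bla; density, 1,500/well; dosing, 5 hr at 37 C, 5% CO2; readout, CellTiter-Glo luminescence after 30 min RT.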

[6] = qHTS assay to identify small molecule antagonists of the retinoid-related orphan receptor gamma (ROR-gamma) signaling pathway - cell viability counter screen (AID 1159520); further: on the % scale 0 is the no-effect control and ±100 the full control effect; nearly all actives have a fitted effect of over 50% in size
Method in brief: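 Cytotoxicity was read from cellular ATP (CellTiter-Glo luminescence) after 16 hr at 37 C with 1 uM doxycycline induction. The inducer was added 2 hr after compound transfer to Tet-on ROR gamma CHO cells.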

[7] = biological target: Nuclear receptor ROR-gamma (Homo sapiens) (UniProt P51449); assay: qHTS assay to identify small molecule antagonists of the retinoid-related orphan receptor gamma (ROR-gamma) signaling pathway (AID 1159521;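 further: CHO cells with doxycycline inducible ROR-gamma driving an RORE luciferase reporter; top concentration of the series differs between compounds; on the % scale 0 is the no-effect control and ±100 the full control effect; nearly all actives have a fitted effect of over 50% in size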)
Method in brief: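 Test compounds were applied to Tet-on RORγ CHO cells 2 h ahead of doxycycline hyclate (1 uM final). Luciferase reporter activity was quantified by luminescence after 16 h at 37 C and 5% CO2.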

[8] = qHTS assay to identify small molecule agonists of the AP-1 signaling pathway (AID 1159526; calls by dose curve; further: on the % scale 0 is the no-effect control and ±100 the full control effect)
[9] = biological target: Retinoic acid receptor RXR-alpha (Homo sapiens) (UniProt P19793); assay: qHTS assay to identify small molecule agonists of the RXR signaling pathway (AID 1159527; calls by dose curve; further: on the % scale 0 is the no-effect control and ±100 the full control effect; nearly all actives have a fitted effect of over 35% in size)
Method in brief: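 Using 9-cis retinoic acid as the reference agonist, chemicals were tested in HEK 293T cells […] for 16 hr; substrate loading lasted 2 hr at room temperature.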

[10] = qHTS assay to identify small molecule agonists of the RXR signaling pathway - cell viability counter screen (AID 1159529)
Method in brief: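 Compounds dissolved in DMSO were pinned onto HEK 293T cells carrying a beta-lactamase reporter under RXR-alpha control and incubated 16 hr. Cytotoxicity was then quantified by CellTiter-Glo luminescence.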

[11] = qHTS assay to identify small molecule antagonists of the retinoid acid receptor (RAR) signaling pathway - cell viability counter screen (AID 1159551); further: on the % scale 0 is the no-effect control and ±100 the full control effect; nearly all actives have a fitted effect of over 35% in size
Method in brief: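 Cytotoxicity counter screen in C3RL4 cells: 6 h compound exposure with 1 uM retinol (final), viability from cellular ATP by luminescence.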

[12] = qHTS assay to identify small molecule antagonists of the retinoic acid receptor (RAR) signaling pathway (AID 1159552)
Method in brief: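 Test chemicals and DMSO controls were pin-transferred onto C3RL4 cells a day after seeding; retinol (1 uM final) followed at once. Luminescent reporter output was quantified after 6 hr of co-incubation and 30 min with detection reagent.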

[13] = qHTS assay to identify small molecule agonists of the retinoic acid receptor (RAR) signaling pathway (AID 1159553); further: on the % scale 0 is the no-effect control and ±100 the full control effect
Method in brief: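 Agonist activity was scored in C3RL4 cells bearing a retinoic acid response element luciferase construct. Cells were treated with compounds for 6 hr at 37 C, and luciferase signal was measured as luminescence.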

[14] = qHTS assay to identify small molecule antagonists of the estrogen related receptor (ERR) signaling pathway from Tox21 library - cell viability counter screen (AID 1224834); further: on the % scale 0 is the no-effect control and ±100 the full control effect; nearly all actives have a fitted effect of over 30% in size
Method in brief: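 Cytotoxicity of test substances is gauged in the same ERR cells used for the antagonist screen, after 17.5 h of compound treatment at 37 C, by CellTiter-Fluor fluorescence measured after 30 min.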

[15] = biological target: Luciferin 4-monooxygenase (Photinus pyralis) (UniProt P08659); assay: qHTS assay to identify small molecule inhibitors of firefly luciferase (AID 1224835); further: series mostly up to about 120 µM; on the % scale 0 is the no-effect control and ±100 the full control effect; nearly all actives have a fitted effect of over 25% in size
Method in brief: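 Inhibition of purified Photinus luciferase is measured by luminescence. Substrate levels (D-luciferin, ATP) sit at their KM values. Each compound is tested in a concentration series.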

[16] = qHTS assay to identify small molecule agonists of the constitutive androstane receptor (CAR) signaling pathway - cell viability counter screen (AID 1224836); further: series mostly up to about 92 µM; on the % scale 0 is the no-effect control and ±100 the full control effect; nearly all actives have a fitted effect of over 45% in size
Method in brief: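 23 h treatment, 37 C, 5% CO2. Cell line: HepG2 stably expressing hCAR with a CYP2B6-2.2kb construct. Co-treatment: PK11195, 0.75 uM final. Read-out: CellTiter-Fluor fluorescence intensity.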

[17] = qHTS assay to identify small molecule antagonists of the constitutive androstane receptor (CAR) signaling pathway - cell viability counter screen (AID 1224837); further: series mostly up to about 92 µM; on the % scale 0 is the no-effect control and ±100 the full control effect; nearly all actives have a fitted effect of over 45% in size
Method in brief: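 Multiplexed cytotoxicity read-out for the CAR antagonist screen: double-stable HepG2-CYP2B6-hCAR cells co-treated with 50 nM CITCO (final) and compound over 15 concentrations, incubated 23 hr, then assessed by CellTiter-Fluor fluorescence.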

[18] = biological target: Nuclear receptor subfamily 1 group I member 3 (Homo sapiens) (UniProt Q14994); assay: qHTS assay to identify small molecule antagonists of the constitutive androstane receptor (CAR) signaling pathway (AID 1224838); further: on the % scale 0 is the no-effect control and ±100 the full control effect; nearly all actives have a fitted effect of over 40% in size
Method in brief: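 Compounds were titrated across 15 concentrations onto HepG2 cells double-stably expressing hCAR and a CYP2B6-2.2kb reporter, together with 50 nM CITCO (final). After 24 h at 37 C, luciferase activity was measured by luminescence.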

[19] = qHTS assay to identify small molecule agonists of the AP-1 signaling pathway - cell viability counter screen (AID 1159525; calls by dose curve; further: nearly all actives have a fitted effect of over 55% in size)
Method in brief: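 Luminescent ATP readout (Cell Titer Glo, 30 min RT), normalised to DMSO and tetra n-octyl ammonium bromide controls. Cells were ME-180 AP-1-bla in 0.5% dialyzed FBS Opti-MEM, with a 5 h, 37 °C compound exposure.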

[20] = qHTS assay to identify small molecule antagonists of the vitamin D receptor (VDR) signaling pathway - cell viability counter screen (AID 743225)
Method in brief: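 Compounds were pinned onto VDR-bla HEK 293T cells together with 1-alpha,25-dihydroxyvitamin D3 at 3 nM final. After 16 h at 37C and 5% CO2 plus the reporter readout, cell viability was measured by CellTiter-Glo luminescence (30 min, room temperature).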

Retinoic acid receptor RXR-alpha (Homo sapiens), sequence (P19793 whole entry, looked up): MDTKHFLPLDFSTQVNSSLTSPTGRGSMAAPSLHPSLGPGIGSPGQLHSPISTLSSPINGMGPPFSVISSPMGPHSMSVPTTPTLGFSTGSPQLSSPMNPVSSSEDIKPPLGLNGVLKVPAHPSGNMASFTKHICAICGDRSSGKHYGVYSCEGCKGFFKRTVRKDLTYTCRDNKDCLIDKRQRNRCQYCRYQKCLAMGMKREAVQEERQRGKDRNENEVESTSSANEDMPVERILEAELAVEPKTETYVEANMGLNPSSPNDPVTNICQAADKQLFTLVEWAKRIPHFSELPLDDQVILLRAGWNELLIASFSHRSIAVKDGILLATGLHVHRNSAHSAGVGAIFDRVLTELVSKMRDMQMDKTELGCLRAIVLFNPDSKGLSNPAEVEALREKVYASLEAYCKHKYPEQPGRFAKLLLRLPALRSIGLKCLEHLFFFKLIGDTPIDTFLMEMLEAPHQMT
Nuclear receptor subfamily 1 group I member 3 (Homo sapiens), sequence (Q14994 whole entry, looked up): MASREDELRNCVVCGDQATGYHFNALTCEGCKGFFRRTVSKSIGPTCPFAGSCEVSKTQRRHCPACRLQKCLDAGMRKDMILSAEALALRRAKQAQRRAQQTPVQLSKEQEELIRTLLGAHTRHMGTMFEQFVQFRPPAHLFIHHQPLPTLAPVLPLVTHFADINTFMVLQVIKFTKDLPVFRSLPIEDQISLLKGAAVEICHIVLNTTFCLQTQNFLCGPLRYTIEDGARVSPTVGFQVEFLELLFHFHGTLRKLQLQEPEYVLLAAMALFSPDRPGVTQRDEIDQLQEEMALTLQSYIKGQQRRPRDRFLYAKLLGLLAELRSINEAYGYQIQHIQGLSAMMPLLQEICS
Luciferin 4-monooxygenase (Photinus pyralis), sequence (P08659 whole entry, looked up): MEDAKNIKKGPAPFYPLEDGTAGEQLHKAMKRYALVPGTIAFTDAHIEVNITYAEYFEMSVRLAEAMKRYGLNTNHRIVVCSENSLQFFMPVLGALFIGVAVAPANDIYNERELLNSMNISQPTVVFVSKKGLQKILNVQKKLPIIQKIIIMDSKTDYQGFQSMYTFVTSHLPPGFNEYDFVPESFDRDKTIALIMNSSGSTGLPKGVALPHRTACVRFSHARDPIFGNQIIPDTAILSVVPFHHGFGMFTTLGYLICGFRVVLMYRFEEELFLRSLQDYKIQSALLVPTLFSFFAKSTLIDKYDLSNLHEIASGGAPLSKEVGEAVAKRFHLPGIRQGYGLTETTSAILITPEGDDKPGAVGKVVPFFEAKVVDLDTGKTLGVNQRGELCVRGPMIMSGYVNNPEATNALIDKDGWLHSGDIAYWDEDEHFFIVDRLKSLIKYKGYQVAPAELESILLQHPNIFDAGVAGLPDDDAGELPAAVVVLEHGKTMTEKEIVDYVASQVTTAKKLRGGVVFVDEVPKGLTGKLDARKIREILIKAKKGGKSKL

Cc1cc(C)c(C(=O)O)c(C)c1
inactive: outcome [1] | outcome [2] | outcome [3] | outcome [4] | outcome [5] | outcome [6] | outcome [7] | outcome [8] | Potency [9] | outcome [10] | outcome [11] | outcome [12] | Potency [13] | outcome [14] | Potency [15] | outcome [16] | outcome [17] | Potency [18]

C=Cc1ccc(C(C)(C)C)cc1
inactive: outcome [1] | outcome [2] | outcome [3] | outcome [4] | outcome [5] | outcome [6] | outcome [7] | outcome [19] | outcome [8] | Potency [9] | outcome [10] | outcome [12] | outcome [14] | Potency [15] | outcome [16] | outcome [17] | Potency [18]

CCn1cc(C(=O)O)c(=O)c2cnc(N3CCCC3)nc21
inactive: activity change, negative = cytotoxicity [1] 7.07% [at 13.2 µM] | viability change, negative = cytotoxic [20] -2.96% [at 6.95 µM] | activation [2] 0.219% [at 6.95 µM] | activity, negative = cytotoxic [3] -27.6% [at 6.95 µM] | activation [4] 1.19% [at 6.95 µM] | activity change, negative = cytotoxicity [5] -11.8% [at 6.95 µM] | activity, negative = cytotoxicity [6] 1.16% [at 8.39 µM] | activity change, negative = inhibition [7] 14.3% [at 8.39 µM] | viability change, negative = cytotoxic [19] 0.489% [at 6.97 µM] | activation [8] -6.77% [at 6.97 µM] | activation [9] 0.584% [at 6.98 µM] | activity change, negative = cytotoxicity [10] -1.74% [at 6.97 µM] | activity change, negative = cytotoxicity [11] 0.0795% [at 8.39 µM] | activity, negative = inhibition [12] 5.14% [at 8.39 µM] | viability change, negative = cytotoxic [14] 0.102% [at 8.39 µM] | activity change, negative = inhibition [15] 2.85% [at 10.5 µM] | viability change, negative = cytotoxic [16] 6.12% [at 8.39 µM] | activity change, negative = cytotoxicity [17] 1.8% [at 8.39 µM] | activity, negative = inhibition [18] -3.92% [at 8.39 µM]

N[C@@H](CSCCCO)C(=O)O
inactive: outcome [1] | outcome [2] | outcome [3] | outcome [4] | outcome [5] | activity, negative = cytotoxicity [6] 0.802% [at 19 µM] | activity change, negative = inhibition [7] 25% [at 19 µM] | viability change, negative = cytotoxic [19] 8.07% [at 15.8 µM] | activation [8] 5.26% [at 15.8 µM] | activation [9] 12.4% [at 15.8 µM] | activity change, negative = cytotoxicity [10] -0.377% [at 15.8 µM] | activity, negative = inhibition [12] 1.93% [at 19 µM] | Potency [13] | viability change, negative = cytotoxic [14] 1.22% [at 19 µM] | activity change, negative = inhibition [15] -1.72% [at 23.6 µM] | viability change, negative = cytotoxic [16] 3.99% [at 19 µM] | activity change, negative = cytotoxicity [17] 10% [at 19 µM] | activity, negative = inhibition [18] 5.4% [at 19 µM]

CCN(CC)CCN
inactive: outcome [1] | outcome [2] | outcome [3] | outcome [4] | outcome [5] | outcome [6] | outcome [7] | outcome [19] | outcome [8] | Potency [9] | outcome [10] | outcome [11] | outcome [12] | Potency [15] | outcome [16] | outcome [17] | Potency [18]

O/N=C/C=N/O
inactive: outcome [1] | outcome [20] | outcome [2] | outcome [3] | outcome [4] | outcome [5] | outcome [6] | outcome [7] | outcome [19] | outcome [8] | Potency [9] | outcome [10] | outcome [11] | outcome [12] | Potency [15] | outcome [16] | outcome [17] | Potency [18]

CC(=O)CCC1=C(C)CCCC1(C)C
inactive: outcome [2] | outcome [3] | outcome [4] | outcome [5] | outcome [6] | outcome [7] | outcome [19] | outcome [8] | Potency [9] | outcome [10] | outcome [12] | Potency [13] | outcome [14] | Potency [15] | outcome [16] | outcome [17] | Potency [18]
